Test results reported in PubChem BioAssay.
Calls of active or inactive are those of the source. How the calls were made is not given here.

Target: Pantothenate synthetase (Mycobacterium tuberculosis (strain ATCC 25618 / H37Rv)) (UniProt P9WIL5)
Assay: Recombinant Mtb pantothenate synthetase (PanC) inhibitors, coupled enzyme, confirmatory (AID 375);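 further: 0% = full reaction with vehicle and 100% = no enzyme background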
Settings: coupled enzyme assay; at 10 µM, hits give high values

Pantothenate synthetase (Mycobacterium tuberculosis (strain ATCC 25618 / H37Rv)), sequence (P9WIL5 whole entry, looked up): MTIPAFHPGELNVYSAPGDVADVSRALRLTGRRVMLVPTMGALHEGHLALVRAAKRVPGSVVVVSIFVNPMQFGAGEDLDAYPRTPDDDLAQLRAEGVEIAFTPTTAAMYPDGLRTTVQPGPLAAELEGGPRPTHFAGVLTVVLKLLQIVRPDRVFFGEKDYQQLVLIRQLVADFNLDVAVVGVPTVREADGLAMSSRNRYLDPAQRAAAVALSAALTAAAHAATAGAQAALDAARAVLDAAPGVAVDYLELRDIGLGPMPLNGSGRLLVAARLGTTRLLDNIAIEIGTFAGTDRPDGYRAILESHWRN

SMILES	inhibition
CCOC(=O)Cc1nn2c(=O)cc(C)nc2s1	0% (inactive)
COCCc1ccc(OCC(O)CNC(C)C)cc1 (centres undefined)	6% (inactive)
CCOc1ccc(CNc2ccc3c(c2)ncn3C)cc1	0% (inactive)
Cc1occc1C(=O)Nc1ccc(S(=O)(=O)N2CCN(C)CC2)cc1	0% (inactive)
CSCCC(NC(=O)c1ccco1)C(=O)OC(C)C(=O)NC(=O)NC1CCCCC1 (centres undefined)	0% (inactive)
CCOC(=O)N1CCN(C(=O)Nc2ccc3oc(C)nc3c2)CC1	7% (inactive)
CCOc1ccc2nc(NC(=O)CSc3nc4ccccc4c(=O)n3Cc3ccco3)sc2c1	0% (inactive)
O=C(CC1CCCCC1)NCc1ccccn1	0% (inactive)
C#CCNc1c(C)c(C)nc2ncnn12	4% (inactive)
O=C(CSc1nnnn1C1CCCC1)N1CCN(C(=O)c2ccco2)CC1	0% (inactive)
COCCn1c(N)c(C(=O)Nc2sc3c(c2C(=O)OC)CCCC3)c2nc3ccccc3nc21	1% (inactive)
O=C(O)Cn1cc(C(=O)c2ccco2)c2ccccc21	4% (inactive)
COc1cccc(N2CCN(C(=O)C3C4C=CC5(CN(Cc6ccccc6Cl)C(=O)C35)O4)CC2)c1 (centres undefined)	0% (inactive)
C=CCn1cnc2c(NCc3ccccc3)ncnc21	4% (inactive)
COc1ccc(NS(=O)(=O)c2coc(C(N)=O)c2)cc1Cl	0% (inactive)
Cc1cccc(NC(=O)CC(C)(C)C)c1	0% (inactive)
Cc1ccc(C)c(-n2c(Cc3cc(=O)[nH]c(=O)[nH]3)nnc2SCC(=O)NCc2ccco2)c1	0% (inactive)
CCC(C(=O)NC1CCCC1)N(Cc1ccco1)C(=O)Cn1nnc(-c2ccc(C)cc2)n1 (centres undefined)	5% (inactive)
COc1ccc(OCCN2C(=O)NC(C)(c3ccc(C)cc3)C2=O)cc1 (centres undefined)	1% (inactive)
Cc1cccc(-n2ncc3c(NCCCn4ccnc4)ncnc32)c1	4% (inactive)

SMILES	inhibition
CCOC(=O)C1=C(Cn2cnc3ccccc32)NC(=O)NC1c1cc(C)ccc1C (centres undefined)	0% (inactive)
Cc1nc2cc(-n3ccc(=O)cc3)ccc2n1-c1ccccc1	2% (inactive)
CCOC(=O)COc1ccc(S(=O)(=O)Nc2ccc3c(c2)OCO3)cc1	2% (inactive)
COc1ccc(CC(=O)Nc2cc(Cl)ccc2O)cc1	5% (inactive)
O=C(O)C1C2C=CC(C3CC23)C1C(=O)NCCc1ccccc1 (centres undefined)	6% (inactive)
N#Cc1c(-c2ccccc2)nc(SCc2nc(N)nc(N3CCCCC3)n2)[nH]c1=O	9% (inactive)
CC1CN(C(=O)CSc2nnc(-c3ccncc3)n2-c2ccccc2)CC(C)O1 (centres undefined)	1% (inactive)
COc1ccc(CCn2c(=N)c(C(=O)NCc3ccco3)cc3c(=O)n4ccccc4nc32)cc1	0% (inactive)
N#Cc1nc(COc2ccccc2)oc1NCCCn1ccnc1	0% (inactive)
COC(=O)c1ccc(CSc2nc3ccccc3c(=O)n2Cc2ccco2)o1	6% (inactive)
COc1ccc(-n2c(=O)[nH]cc(C(=O)Nc3ccc(NC(C)=O)cc3)c2=O)cc1	6% (inactive)
COCCn1c(=O)[nH]c2cc(C(=O)NCc3cccnc3)ccc2c1=O	2% (inactive)
Cn1cnnc1SCC(=O)Nc1sc2c(c1C#N)CCCCC2	1% (inactive)
COc1cccc(-n2nnc3c(=O)n(Cc4cccc(F)c4)cnc32)c1	4% (inactive)
COc1ccc(C(CNC(=O)c2cc(C)oc2C)N2CCOCC2)cc1 (centres undefined)	0% (inactive)
Cc1cc(OCC(O)CN2CCN(CCO)CC2)ccc1C(C)C (centres undefined)	8% (inactive)
O=C(O)C1CCCCC1C(=O)NCCc1ccccc1 (centres undefined)	0% (inactive)
CCC(C)NC(=O)C1(C)CCC(=O)N1CCc1ccc(OC)c(OC)c1 (centres undefined)	0% (inactive)
CCCCc1c(O)nc(SCC(=O)c2ccccc2)[nH]c1=O	0% (inactive)
